Assay outcomes as filed in PubChem BioAssay.
Sfp inh = qHTS Assay for Inhibitors of Bacillus subtilis Sfp phosphopantetheinyl transferase (PPTase); 4'-phosphopantetheinyl transferase ffp (Bacillus subtilis), Q9F4F7; Biochemical Sfp PPTase activity, qHTS; Potency, µM, most hits filed as inhibitors; 310,000 tested, 3.5% active; AID 1490, 2009;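 also: the enzyme is Sfp with the accession as filed and its product quenches rhodamine fluorescence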
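Fluorescence-quenching assay with 15 nM Sfp, 5 uM rhodamine-CoA and 12.5 uM BHQ-2-labelled ybbR peptide in pH 7.6 Hepes/MgCl2 buffer. Enzyme was pre-incubated with compound for 15 min at room temperature. Rate was taken from the 30-min fluorescence change (525/598 nm).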
Coupling enz = qHTS Assay for Inhibitors of Fructose-1,6-bisphosphate Aldolase from Giardia Lamblia: Coupling assay counterscreen; coupling enzyme system counterscreen, AmpLite Red fluorescence; activity change, negative = inhibition, % at 58.2 µM, hits read low; 290,000 tested, 0.67% active; in the data active = activity change below about -30%
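First, compound is pin-transferred into glyceraldehyde-3-phosphate coupling-enzyme reagent at 57.5 uM final and held 10 min at RT. Next, substrate, coupling system and AmpLite Red are added. After 20 min RT, fluorescence (525/598 nm) is read.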
ELG1 repair inh = qHTS screen for small molecules that inhibit ELG1-dependent DNA repair in human embryonic kidney (HEK293T) cells expressing luciferase-tagged ELG1; HEK293T ELG1-luciferase reporter, luminescence, 16 h; DNA damage induced by 5-fluorouridine; Potency, µM (highest dose often 46.1 µM), most hits filed as inhibitors; 330,000 tested, 2.3% active; also: nearly all actives have a fitted effect of over 55% in size
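HEK293T cells expressing luciferase-tagged ELG1 (2,000/well) received 5-Fluorouridine plus compound or DMSO for 16 hr at 37 °C. Luciferase was read by ONE-Glo luminescence after 30 min at room temperature.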
Giardia kill = Small Molecules that selectively kill Giardia lamblia: qHTS. Giardia lamblia trophozoite viability. activity change, % at 7.66 µM, hits read low. 340,000 tested, 0.15% active. AID 540267, 2011; in the data active = activity change below about -80%; inconclusive = between about -30% and that limit;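 also: parasites exposed to compound for two days anaerobically before the ATP read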
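ATP-content bioluminescence gauges trophozoite survival. Cells (100/well) receive compound and incubate anaerobically for 48 hrs at 37 deg C; detection reagent follows for 15-30 min at room temperature.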
Each line names hits and unclear results; the compound was inactive in the other large screens; ! = repeats disagree. This is a sample that favours compounds with a hit; in the whole collection about 5.5% have one here. Unless noted, calls follow the shape of the dose curve; as a rule, active = well fitted curve in the direction sought with a large enough effect; inconclusive = small, poorly fitted or top-dose-only effect, or another doubt; inactive = no such curve, though single readings can be large; an effect the other way counts as inactive or inconclusive.

CCCCCCn1c(N2CCN(c3ccccc3)CC2)nc2c1c(=O)[nH]c(=O)n2C	Sfp inh inconclusive, ELG1 repair inh inconclusive
CC(C)C(=O)N1CCN(c2ccc(NC(=O)COc3ccccc3[N+](=O)[O-])cc2)CC1	ELG1 repair inh 9.2µM
COc1ccc(-c2nn(-c3ccccc3)cc2C(=O)Nc2cccc(S(=O)(=O)NC3=NCCC3)c2)cc1	ELG1 repair inh 23µM (no result: Sfp inh, Coupling enz)
CCOc1ccc(S(=O)(=O)NN=C(C)c2cccnc2)cc1	none (no result: Sfp inh, Coupling enz)
CCNC(=S)N1CCN(Cc2ccccc2)CC1	none
COC1=C(Nc2ccc(OC)cc2)C(=O)c2ccccc2C1=O	Sfp inh inconclusive, Coupling enz -34
CC(C)n1ncc2c(C(=O)NCCc3ccc(F)cc3)cc(C3CC3)nc21	none (no result: Sfp inh, Coupling enz)
S=c1nc(-c2csc3c2CCCC3)[nH][nH]1	Sfp inh 35µM
COc1ccc(NC(=O)C(Cc2cc(C)cc(C)c2)C(C)C(=O)O)cc1 (configuration not stated)	none
Cc1cc(C)c2nc(NC(=O)c3ccc([N+](=O)[O-])o3)sc2c1	ELG1 repair inh inconclusive, Giardia kill -90.4
Cn1cc(Cl)c(C(=O)NNC(=S)NCc2ccco2)n1	Sfp inh 56µM
O=C(O)CCNc1ccc(NCCC(=O)O)c2c1C(=O)c1ccccc1C2=O	none
COc1ccc(OC)c(NC(=O)CSc2nncc3ccc(OC)c(OC)c23)c1	Sfp inh inconclusive, ELG1 repair inh 21µM
Cc1nc2ccccc2c(=O)n1/N=C/c1ccc2ccccc2c1O	Coupling enz -32, ELG1 repair inh inconclusive
CCOC(=O)CCS(=O)(=O)c1nc(-c2ccccc2)cc(C(F)(F)F)n1	Sfp inh 10µM, ELG1 repair inh inconclusive
c1ccc2c(c1)nnn2Cc1nnc2sc(-c3ccc4c(c3)OCCO4)nn12	Sfp inh 18µM
CCC(Sc1ccc(C(=O)O)cc1)C(=O)O (configuration not stated)	none
COc1cccc(-c2ocnc2C(=O)Nc2ccc(N3CCOCC3)cc2N2CCOCC2)c1	ELG1 repair inh 18µM
CCn1c(N2CCN(S(=O)(=O)c3ccc(Cl)cc3)CC2)nc2ccccc21	ELG1 repair inh 15µM
CC/C=C\C/C=C\C/C=C\C/C=C\C/C=C\CCC(=O)O[C@H](COCCCCCCCCCCCCCCCC)COP(=O)([O-])OCC[N+](C)(C)C	none (no result: ELG1 repair inh, Giardia kill)
N#Cc1c(N)sc(=S)c2c1CCCC2	Sfp inh 32µM
C/C(=N\Nc1nc(C)cc(-c2ccccc2)n1)c1ccc(F)cc1	none
CCOC(=O)N/N=C1/C[C@@H](O)[C@@H](O)[C@@H]2[C@@H]3C(=O)N(Cc4ccccc4)C(=O)[C@H]3CC[C@@H]12	none (no result: ELG1 repair inh, Giardia kill)
O=C(Nc1ccccc1N1CCCCC1)c1ccc([N+](=O)[O-])o1	Giardia kill inconclusive (no result: Sfp inh, Coupling enz)
CCOc1ccccc1NS(=O)(=O)c1ccc2oc(=O)ccc2c1	none
CCOC(=O)C(Sc1cc(C)nc(N)n1)C(C)=O (configuration not stated)	Sfp inh 56µM
O=C(CCl)N1N=C(c2ccco2)CC1c1cccs1 (configuration not stated)	Sfp inh 28µM, ELG1 repair inh inconclusive
CN1CCCC2(CCN(C(=O)c3cnccn3)CC2)C1	none (no result: ELG1 repair inh, Giardia kill)
CN1C(=O)c2c(sc3c2CC(C)(C)SC3)N2CCN=C12	Sfp inh inconclusive
CN(C)Cc1ccccc1-c1cncnc1Nc1ccncc1	none (no result: ELG1 repair inh, Giardia kill)
O/N=C1/CCc2nonc2/C1=N/O	Sfp inh 50µM
CCNC(=S)NN=C1CCC(C(C)(C)C)CC1 (configuration not stated)	Sfp inh 50µM
COc1ccccc1N1CCN(C(=O)c2cc3c(=O)n(C)c4ccccc4c3n2C)CC1	ELG1 repair inh 16µM
COc1ccc(C2=Nn3c(nnc3-c3ccc(OC)c(OC)c3)SC2)cc1OC	none (no result: ELG1 repair inh, Giardia kill)
C[C@@H]1/C=C\CC(=O)OC[C@H](C)C(=O)N2CCC[C@@H]2C(=O)OC1	none (no result: ELG1 repair inh, Giardia kill)
COCCN(CCOC)S(=O)(=O)c1ccc(C(=O)Nc2ccc([N+](=O)[O-])cc2OC)cc1	Sfp inh 45µM
COc1ccc2c(-c3ccc(S(N)(=O)=O)cc3)c(-c3ccc(S(C)(=O)=O)cc3)sc2c1	ELG1 repair inh inconclusive (no result: Sfp inh, Coupling enz)
COc1ccc(S(=O)(=O)N2CCC(C(=O)N(C)Cc3ccc(C)o3)CC2)cc1OC	ELG1 repair inh 16µM (no result: Sfp inh, Coupling enz)
O=C(Nc1ccccc1)O/N=C(\c1ccccc1)c1ccccn1	Sfp inh 56µM, ELG1 repair inh inconclusive
CCOc1ccccc1Nc1nnc(SCC(=O)Nc2nc(-c3ccc(OC)cc3)cs2)s1	none
Cc1ccc(/C=C2/NC(=O)N(Cc3ccccc3F)C2=O)o1	Sfp inh 14.1µM
CCOc1cc(/C=N/NC(=O)c2nn(C)cc2Br)ccc1OCc1ccccc1	ELG1 repair inh 18µM
COc1ccccc1NC(c1cccnc1)c1ccc2cccnc2c1O (configuration not stated)	Sfp inh 20µM, ELG1 repair inh inconclusive
COc1ccc(CCNC(=O)CSc2nc3ncccc3[nH]2)c(OC)c1	none (no result: Coupling enz)
CSc1ncccc1C(=O)OCC(=O)Nc1cccc(S(=O)(=O)N2CCOCC2)c1	ELG1 repair inh inconclusive (no result: Sfp inh, Coupling enz)
Cn1c(SCc2nnc(-c3ccccc3Br)o2)nc2sc3c(c2c1=O)CCC3	Sfp inh 79.4µM, ELG1 repair inh inconclusive
CCN(c1ccccc1)S(=O)(=O)c1cccc(C(=O)NCCN2CCOCC2)c1	none (no result: Sfp inh, Coupling enz)
CCOc1ccccc1C(=O)N[C@H](C(=O)OCc1csc(CC(=O)Nc2ccc(C)cc2)n1)C(C)C	ELG1 repair inh 23µM (no result: Sfp inh, Coupling enz)
CCCCCCCC#Cc1ccccc1C(NC(=O)OC)C(C(=O)OC)C(=O)OC (configuration not stated)	none (no result: ELG1 repair inh, Giardia kill)
O=C(Nc1ccc(Cl)cc1)[C@@H]1[C@@H]2C(=O)N(c3ccc4ccccc4c3)C(=O)[C@@H]2[C@H]2C=CC=NN21	Sfp inh 40µM
O=C(COc1ccc(Cl)cc1)OCc1ccc(Cl)cc1	none (no result: Sfp inh, Coupling enz, ELG1 repair inh)
C/C(=N\Nc1ccc([N+](=O)[O-])cc1)c1cc2ccccc2o1	none
COCCn1c(C)cc(/C=C(\C#N)C(=O)OC(C)C(=O)Nc2ccc(NC(C)=O)cc2)c1C (configuration not stated)	none (no result: Sfp inh, Coupling enz)
CC(C)Cn1c(N)c(C(=O)COC(=O)C2Cc3ccccc3CN2S(C)(=O)=O)c(=O)n(C)c1=O (configuration not stated)	ELG1 repair inh 9.2µM (no result: Sfp inh, Coupling enz)
O=C(CSc1ccccc1)NNC(=O)c1ccncc1	ELG1 repair inh inconclusive (no result: Sfp inh, Coupling enz)
COc1ccccc1-c1oc2ccccc2c(=O)c1O	none (no result: ELG1 repair inh, Giardia kill)
